# Results reported in PubChem BioAssay AID1458 (National Center for Advancing Translational Sciences (NCATS), 2008).
# Screen size: about 210,000 compounds; about 5,900 (2.8%) were called active. A call without a number means that no potency is given here. Another 5% or so got no clear call; they are omitted. This is one part of a sample in which actives are shown more often than they occur. The call rests on the fitted dose curve; in most records, active means well fitted activation curve with a large enough effect; inconclusive means small, poorly fitted or top-dose-only effect; inactive means no such curve, though single readings can be large or run the other way.
# Test: qHTS Assay for Enhancers of SMN2 Splice Variant Expression; further: nearly all actives have a fitted effect of over 55% in size
# Details: HEK293 SMN2-luciferase splicing reporter, luminescence, 30-36 h; series mostly up to 46.1 µM
# Source text: NIH Chemical Genomics Center [NCGC] NIH Molecular Libraries Probe Production centers Network [MLPCN] MLPCN Grant: R03 MH084179-01 Assay Submitter (PI): Elliot Androphy NCGC Assay Overview: Spinal muscular atrophy (SMA) is caused by insufficient levels of the survival motor neuron protein SMN. The SMN locus on chromosome 5q13 contains two inverted copies of SMN called SMN1 and SMN2 which are 99% identical at the amino acid level. SMN1 is a fully functional protein and SMN2 skips exon 7 90% of the time. Skipping of exon 7 produces non-functional protein product. 10% of the SMN2 protein includes exon 7 and is fully functional. In the SMA disease state, mutations in the SMN1 locus are the cause of the disease state. Because only 10% of SMN2 is of the fully functional form, it is not sufficient to overcome the deficiency produced by the loss of the SMN1 product. A therapy that either increase the amount of SMN2 product made or to increase the inclusion of exon 7 has been proposed for the treatment of SMA. We have designed an assay to identify small molecules that can increase the amount of functional SMN2 product by appending a luciferase reporter gene after the native SMN2 gene, such that inclusion of exon 7 in the expressed product places the luciferase sequence in frame, thus generating functional luciferase enzyme.
# NCGC Assay Protocol Summary: This screen utilizes a luciferase reporter gene assay, combining the promoter and splicing based cassettes in tandem with the major portion of the native SMN2 cDNA, and then transfected into HEK293 cells. Compounds that increase luciferase signal presumably enhance expression of the functional SMN2 splice variant. Passaging media contained DMEM w/ glutamax (+phenol red) 10% FCS, 1x pen/strep, 200 ug/ml hygro, 1x sodium pyruvate. Assay media contained DMEM w/ glutamax (-phenol red) 10% FCS, 1x pen strep, 1x pyruvate Sequence, Parameter, Value, Description (1) Cells, […], 2000 cells/well, 1536 TC treated White solid bottom plate (2) Time, 10-12 hours, 37C 5% CO2 (3) Compound, 23 nl, MLSMR Library (4) Control Compound, 23 nL, Sodium butyrate st 4.5mM (final) conc (5) Time, 30-36 hours, 37C 5% CO2 (6) Reagent, 3 ul, One Glo (TM) from Promega (7) Time, 5-15 minutes, Room temp (8) Detector, Viewlux: luminescent read, 60 second integration, high speed 2x binning Keywords: Spinal muscular atrophy, SMA, SMN2, high throughput screening, MLSMR, MLPCN, NIH Roadmap, qHTS and NCGC
# Potency means the concentration at half of the fitted maximal effect.
row,SMILES,Potency
1,CCOC(=O)c1ccc(NC(=O)c2ncn(-c3ccccc3)n2)cc1,inactive
2,COc1cc(/C=N/n2c(C)n[nH]c2=S)ccc1OCc1ccccc1,12.6 µM (active)
3,Cc1c(C(N)=O)sc2ncn(CCOc3ccccc3)c(=O)c12,inactive
4,O=C(Nc1nc2ccc(F)cc2s1)c1nc(SCc2ccccc2F)ncc1Cl,inactive
5,CCOc1cc(NC(=O)c2ccccn2)c(OCC)cc1NC(=O)c1ccc(OC)cc1,inactive
6,CC(C)=C(NC(=O)c1ccccc1)C(=O)N/N=C(\C)c1ccccc1O,inactive
7,COc1ccccc1-c1cc2nc(C)c(CCC(=O)NC3CCCCC3)c(C)n2n1,inactive
8,Cc1c(NC(=O)c2cc(-c3ccc(Br)cc3)on2)c(=O)n(-c2ccccc2)n1C,inactive
9,Cc1ccc2nc3c(cc(C(=O)NC4CCCCC4)c(=N)n3C(C)C)c(=O)n2c1,inactive
10,Cc1cc(C)nc(NS(=O)(=O)c2ccc(NC(=O)c3cc(=O)c4ccc(C)c(C)c4o3)cc2)n1,inactive
11,CCOc1ccccc1NC(=O)CCS(=O)(=O)c1cccc2nsnc12,inactive
12,CCN(CCCNC(=O)c1cc(Nc2ccc(OC)cc2)nc2ccccc12)c1cccc(C)c1,inactive
13,Cc1nc2ccc(S(=O)(=O)NC(C(=O)NCc3ccccc3Cl)C(C)C)cc2s1 (configuration not stated),inactive
14,Cc1nnc(SCC(=O)N2CCc3ccccc32)n1-c1ccccc1,inactive
15,CC(C)Oc1ccc(CNC(=O)C2CCN(c3nc4ccccc4n(C)c3=O)CC2)cc1,inactive
16,COc1ccc2nc(/N=C(\N)NC(=O)Nc3ccccc3)nc(C)c2c1,inactive
17,Cc1ccc(S(=O)(=O)NCC(=O)N(CC(=O)NC2CCCCC2)Cc2ccco2)cc1,20 µM (active)
18,Cc1nc(SCCOc2ccc(Cl)cc2)[nH]c(=O)c1Cc1ccccc1,inactive
19,COc1ccccc1-c1cc(C(=O)N2CCCCC2)no1,14.1 µM (active)
20,Cc1cc(C)cc(NC(=O)CSc2oc(-c3ccccc3)nc2S(=O)(=O)c2ccc(Cl)cc2)c1,inactive
21,O=C(CCn1c(=O)c2sccc2n(Cc2ccc(F)cc2)c1=O)NCc1ccc2c(c1)OCO2,inactive
22,COc1cccc(C(=O)c2sc3nc(-c4ccccc4)cc(C(F)(F)F)c3c2N)c1,inactive
23,N/C(=N\OC(=O)c1ccc([N+](=O)[O-])cc1)c1ccccn1,6.31 µM (active)

row,SMILES,Potency
1,O=C(c1cccs1)C1C(c2ccc(Br)cc2)NC(=S)NC1(O)C(F)(F)F (configuration not stated),12.6 µM (active)
2,O=C(Cn1c(=O)n(Cc2ccccc2)c(=O)c2sc3ccccc3c21)Nc1ccccc1F,inactive
3,COc1ccc(S(=O)(=O)Nc2cc3c(C(=O)OC(C)C)c(C)oc3c3ccccc23)cc1,inactive
4,CCOc1ccc2nc(Nc3nc4ccc(NC(C)=O)cc4s3)sc2c1,inactive
5,Cc1ccc2nc(/C(C#N)=C\c3ccc(OC(=O)c4cccs4)cc3)[nH]c2c1,inactive
6,CCOc1ccccc1CNCc1c(C(=O)O)c(C)n(Cc2ccc(C)cc2)c1C,inactive
7,COC(=O)c1cc(NC(=O)CC2C(=O)NCCN2C(=O)c2ccc(F)cc2)cc(C(=O)OC)c1 (configuration not stated),10 µM (active)
8,Cc1ccc2nc(-c3ccccc3)cc(C(=O)O)c2c1,inactive
9,Cc1ccccc1NC(=O)NNC(=O)OC(C)(C)C,inactive
10,CC(C)c1ccc(C(=O)NCCCc2ccccc2)cc1,14.1 µM (active)
11,CCCC12CN3CC(C)(CN(C1)C3c1ccccc1Cl)C2=O (configuration not stated),inactive
12,COc1ccccc1C(=O)n1nc(-c2ccccc2)nc1N,inactive
13,O=c1[nH]c(CN2CCOCC2)nc2cc(Cl)ccc12,inactive
14,Cc1ccc(-c2cc(N)n(Cc3cccc(Cl)c3)n2)cc1,inactive
15,CC1CCCN(c2ccc(C(=O)NCCc3ccccc3)cn2)C1 (configuration not stated),11.2 µM (active)
16,CC1=C(C(N)=O)C(c2ccc3c(c2)OCO3)n2nc(-c3cccc(C)c3)nc2N1 (configuration not stated),inactive
17,COc1ccc(-c2cn3ccsc3n2)cc1,15.8 µM (active)
18,CCOC(=O)c1ccc(NC2Nc3cc(C)nn3S2)cc1 (configuration not stated),inactive
19,CC1CCN(S(=O)(=O)c2ccc3c(c2)N(CC(=O)NCc2ccccc2Cl)C(=O)CO3)CC1,inactive
20,COc1ccc(CC(N)C(=O)NC2C(O)[C@H](n3cnc4c(N(C)C)ncnc43)O[C@@H]2CO)cc1 (some centres not stated),inactive
21,CCN(CC)C(=O)c1sc2nc(-c3ccccc3)ccc2c1N,7.94 µM (active)
22,Cc1nc(N2CCCCC2)sc1C=O,inactive
23,CN1c2ccccc2-c2nc3ccccc3n2C1c1ccco1 (configuration not stated),inactive

row,SMILES,Potency
1,CCNC(=O)Cn1nc(C)n2c(cc3c(OC)cccc32)c1=O,inactive
2,COc1ccc(CNc2nc(-c3ccc(Cl)cc3)cc(C(F)(F)F)n2)cc1,inactive
3,CCOC(=O)c1cn(Cc2cccc(C)c2)nn1,inactive
4,CCOc1ccc(-c2n[nH]c3c2C(c2ccccc2OC)N(c2ccc(Br)cc2)C3=O)cc1 (configuration not stated),inactive
5,Cc1ccc(-c2nc3cccc(C)n3c2Nc2ccc3c(c2)OCCO3)cc1,inactive
6,Cc1cc(N/C=C\C(=O)c2ccc(Cl)c(Cl)c2)no1,inactive
7,Clc1ccc(-c2nnc(SCc3nc4ccccc4s3)o2)cc1,inactive
8,Cc1ccc(C(=O)CSc2nc3ccccc3c(=O)n2N)o1,15.8 µM (active)
9,COc1ccc(Nc2nc(-c3ccccc3)cs2)cc1,10 µM (active)
10,CCc1cccc(OC2OC(CO)C(O)C(O)C2NC(C)=O)c1 (configuration not stated),inactive
11,O=c1c(-c2ccccc2)coc2cc(O)ccc12,22.4 µM (active)
12,COc1ccc(NC(=O)CC2COc3ccccc3O2)c(OC)c1 (configuration not stated),inactive
13,CCOc1ccc(N(Cc2ccccc2)C(=O)c2nc(S(C)(=O)=O)ncc2Cl)cc1,inactive
14,CCCCS(=O)(=O)c1oc(-c2cccs2)nc1S(=O)(=O)c1ccccc1,inactive
15,Cc1ccc(-n2ncc3c(=O)n(Cc4cccc(C(F)(F)F)c4)cnc32)cc1C,inactive
16,O=C(CCCn1c(SCC(=O)c2ccc(F)cc2)nc2ccccc2c1=O)NCc1ccco1,inactive
17,Fc1cccc(-n2ncc3c2ncn2nc(-c4ccccc4Cl)nc32)c1,inactive
18,Cc1cc(C)c2oc(C(=O)Nc3ccc(S(=O)(=O)N(C)c4ccccc4)cc3)cc(=O)c2c1,inactive
19,Cc1ccc(S(=O)(=O)c2nnn3c2nc(N2CCN(c4ccccc4F)CC2)c2cc(Cl)ccc23)cc1C,inactive
20,Cc1ccc(-n2c(=O)c3cccnc3n2CC(=O)NCc2ccc(F)cc2)cc1C,inactive
21,COc1cccc(-c2nc3n(n2)C(c2ccccc2Cl)C(C(N)=O)=C(C)N3)c1 (configuration not stated),15.8 µM (active)
